HCMV antiviral: qHTS Assay for inhibitors of the human cytomegalovirus (HCMV); HFF cells, HCMV-luciferase reporter, 72 h; active compounds read low; activity change, negative = inhibition, % at 57.5 µM; 410,000 tested, 4.5% active; AID 1259415, 2018; in the data active means activity change below about -60%; inconclusive means no clear call, values can overlap the other calls; inactive means above about -39%; further: on the % scale 0 is the no-effect control and ±100 the full control effect
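After 16 h attachment at 37C, HFF cells received test compound and HCMV-luciferase (1 PFU/cell); reporter luminescence read 72 h later, data normalized against buffer-only and known inhibitor Salinomycin.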
MARV entry inh: qHTS for inhibitors of binding or entry into cells for Marburg Virus; AID 540276, 2011; Marburg virus pseudotyped entry inhibition, cell reporter; 300,000 tested, 1.8% active; Potency, µM (titrated, usually from 37.8 µM), for the others: at the top dose activity change, negative = inhibition, most hits filed as inhibitors; calls by dose curve; tested in HEK293 cells; further: potency means the concentration at half of the fitted maximal effect; on the % scale 0 is the no-effect control and ±100 the full control effect
SARS PLP yeast: qHTS of Yeast-based Assay for SARS-CoV PLP; S. cerevisiae expressing SARS-CoV PLpro, growth rescue; Potency, µM (top dose mostly 32.9 µM), without a hit: at the top dose activity, positive = growth rescue, hits mostly activators; 330,000 tested, 0.19% active; AID 485353, 2010; calls by dose curve; further: potency means the concentration at half of the fitted maximal effect; 0% is about no effect; nearly all actives have a fitted effect of over 55% in size
FMDV inh: High Throughput Screening for Foot and Mouth Disease Virus Antivirals; FMDV antiviral cell-based qHTS; Potency, µM (top dose mostly 57.9 µM), without a hit: at the highest dose activity change, negative = inhibition, usual class: inhibitors; 410,000 tested, 1.2% active; calls by dose curve; tested in HEK293T cells; further: read-out not given here; potency means the concentration at half of the fitted maximal effect; on the % scale 0 is the no-effect control and ±100 the full control effect; nearly all actives have a fitted effect of over 45% in size
HCV inhibitor: qHTS Assay for Inhibitors of Hepatitis C Virus (HCV); 340,000 tested, 3.4% active; Huh7.5.1 HCVcc-Cre infection, luciferase reporter, 44 h; Potency, µM (doses to about 41.8 µM), for the others: at the highest dose activity change, negative = inhibition, usual class: inhibitors; AID 651820, 2012; active means well fitted inhibition curve with a large enough effect; inconclusive means small, poorly fitted or top-dose-only effect, or another doubt; inactive means no such curve, though single readings can be large or run the other way; further: potency means the concentration at half of the fitted maximal effect; on the % scale 0 is the no-effect control and ±100 the full control effect
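Reporter virus HCVcc-Cre (~0.5 moi) infects cells exposed to compound; seeding density 1,000 cells/well with 4 h settling beforehand. Luminescence, 15 sec read, taken 44 h post-infection following a 15 min RT substrate incubation.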
LASV entry inh: qHTS for Inhibitors of binding or entry into cells for Lassa Virus; AID 540256, 2011; 300,000 tested, 1.2% active; Potency, µM (series often up to 37.9 µM), for the others: top-dose activity change, negative = inhibition, actives largely listed as inhibitors; Lassa virus pseudotype entry inhibition, cell reporter; calls by dose curve; tested in HEK293 cells; further: potency means the concentration at half of the fitted maximal effect; on the % scale 0 is the no-effect control and ±100 the full control effect; nearly all actives have a fitted effect of over 50% in size
The depositor's hits bear a star; ? = inconclusive; . = no result given; [ ] = remark or other dose. Rows were chosen to be rich in hits. Some 8% of all compounds tested hit in one or more screens of this group.

SMILES	HCMV antiviral	MARV entry inh	SARS PLP yeast	FMDV inh	HCV inhibitor	LASV entry inh
Cc1ccc(OCc2nc(-c3ccc(C(=O)NCCc4ccc(Cl)cc4)cc3)oc2C)cc1	2	.	.	-21%	.	-5%[46.1 µM]
CC(=O)c1c(-c2ccccc2)c2cc(Cl)ccc2[nH]c1=O	-63*	-25%[14.2 µM]	0%	3%	2%	-29%
Cc1c(C(=O)NCc2cccc([N+](=O)[O-])c2)sc(=O)n1Cc1cccc(F)c1	-61*	.	.	-8%	.	.
O=C(CSc1nc2ccc(F)cc2c(=O)n1-c1ccccc1)Nc1ccc2c(c1)CCC2	?	.	.	2%	.	.
C=CCN1CC(O)=C(c2ccccc2)C1=N	-69*	6%	-13%	.	18%	-3%
O=C(N=C1SC2CS(=O)(=O)CC2N1Cc1ccccc1)C1CCCCC1 (stereo not given)	17	.	-1%	4%	-8%	.
O=C(C[n+]1ccc(/C=N/O)cc1)NC1CCCCC1	?	5%[46.1 µM]	-4%	-14%	7%	3%
O=C(Cc1cn2ccsc2n1)OCc1nc2ccccc2s1	.	-1%[46.1 µM]	0%	-2%	-2%	5%
O=C(CSc1nnc(CNC(=O)c2c(F)cccc2Cl)o1)Nc1cccc(F)c1	3	?	.	-13%	.	17%[46.1 µM]
CCCCN(CCCC)CCNC(=O)CSCc1ccc(C)cc1	?	7.1µM*	-1%	?	-9%	-11%[46.1 µM]
CCCCC(=O)Nc1ccc(C2C(=O)c3ccccc3C2=O)cc1	55	-6%	.	?	10µM*	?
CCCOc1ccc(N2CC(C(=O)Nc3cccc(Cl)c3Cl)CC2=O)cc1 (stereo not given)	-88*	.	.	-3%	.	-14%[46.1 µM]
CCOc1ccc(-c2nc(SCC(=O)NCCOC)c(-c3ccc(OC)c(OC)c3)[nH]2)cc1	-4	-12%[46.1 µM]	.	-23%	.	7%[46.1 µM]
CCc1ccc(Nc2n[n+](-c3ccccc3)c(-c3ccc(SC)cc3)s2)cc1	-65*	.	-2%	-4%	-26%	.
COc1ccc(CCNC(=O)C2CCN(c3ncnc4c3nc3n4CCCCC3)CC2)c(OC)c1	32	.	.	-7%	.	-6%[46.1 µM]
O=C1CCC[C@H]2[C@@H](Cc3ccccc3)[C@@H](NS(=O)(=O)c3ccc4ccccc4c3)CC[C@]23CCCN13	3	.	.	.	.	.
C=CCOCCC=C1c2ccccc2[C@@H](OC)[C@@H]1C	.	-8%[14.2 µM]	.	.	.	.
COc1ccc(CN2CCOc3ccc(CN4CCC(Oc5cccnc5)CC4)cc3C2)cc1C	.	.	.	-29%	.	.
CCOC(=O)COn1c(=O)c(-c2ccccc2)[n+]([O-])c2ccccc21	-31	4%[46.1 µM]	2%	-7%	10%	0%[46.1 µM]
CCN(CC(=O)NCc1ccc(F)cc1)C(=O)C(C)Oc1cccc(Cl)c1 (stereo not given)	0	.	0%	-2%	?	.
Cc1ncc(CO)c2c1Oc1nc(-c3ccccc3)nc(SCC(=O)N3CCOCC3)c1C2	-33	?	3%	-19%	?	?
CCOC(=O)C1CCCN(Cc2c(C(=O)N3CCCCC3)nc3c(C)cccn23)C1 (stereo not given)	31	5%[46.1 µM]	1%	-12%	7%	-1%[46.1 µM]
COc1ccc(-c2cc(C(=O)N/N=C/c3sccc3C)c3ccccc3n2)c(OC)c1	-63*	5µM*	-3%	-8%	?	3.2µM*
COc1ccc(OC)c(N=CC2=C(O)CC(C)(C)CC2=O)c1	35	0%	-9%	.	11%	2%
CN(CC(O)COc1ccc(OCC(O)CN(C)C2CCCCC2)cc1)C1CCCCC1 (stereo not given)	?	10µM*	.	-1%	16µM*	?
SMILES	HCMV antiviral	MARV entry inh	SARS PLP yeast	FMDV inh	HCV inhibitor	LASV entry inh
CCOC(=O)C1=C(C)N=c2sc(=Cc3cc(Cl)c(OCC(=O)O)c(Cl)c3)c(=O)n2C1c1cccc(OC)c1 (stereo not given)	-5	.	.	?	.	.
COc1ccc2[nH]c3c(c2c1)CCN1C(=O)C(CC(=O)NCc2ccc(OC)c(OC)c2)C[C@H](C(=O)N2CCOCC2)[C@@]31C (stereo not given in full)	3	2%	19%	-18%	13%	.
COc1ccc(S[C@]2(C(=O)N3CCCC3)CC(=O)N(c3ccc(OC)cc3)[C@@H]2c2ccc(OC)cc2)cc1	-1	.	.	.	.	.
O=C(C1CCCCN1S(=O)(=O)c1ccccc1)N1CCCCC1 (stereo not given)	-7	0%	1%	-9%	?	7%
N#Cc1ccc(-c2cn(-c3ccccc3)c3[n+]2CCCS3)cc1	-5	9%[46.1 µM]	2%	-4%	0%	2%
COc1ccc(N2Cc3ccccc3C2=NC(=O)c2cncc(Br)c2)cc1	-81*	-6%	2%	45%	3%	25%
COC(=O)c1c(NC(=O)CSc2nccn2C)sc(C)c1C	-3	-11%	8%	-5%	?	22%
CCOc1ccc(C(=O)NCCc2ccccc2)cc1	10	?	-9%	.	-7%	8.2µM*
Cc1cncn1CCc1nc2c3ccccc3nc(SCC(=O)Nc3ccccc3F)n2n1	-67*	.	.	-9%	.	9%[46.1 µM]
CC(C)(C)n1nnnc1C(c1ccccc1)N1CCN(c2ncc(C(F)(F)F)cc2Cl)CC1 (stereo not given)	-78*	.	.	?	.	.
N#Cc1ccc(C(=O)Nc2cc(-c3ccccc3)nn2-c2ccccc2)cc1	-8	.	0%	-22%	10µM*	.
COc1ccc(-c2cnc(N)nc2-c2ccc(OCc3ccccc3)cc2O)cc1	-1	?	-2%	?	?	?
COc1ncc2ncc(=O)n(CCC#N)c2n1	.	.	.	-2%	.	.
CCOC(=O)c1c(C)[nH]c(C)c1S(=O)(=O)N1CCN(c2ccc(Cl)cc2)CC1	7	.	.	-9%	.	-6%[46.1 µM]
Cc1cnc(CNc2ncncc2-c2ccccc2CN(C)C)cn1	.	.	.	0%	.	.
COc1ccccc1Cc1nc2ccccc2nc1SCC(=O)Nc1cccc(Cl)c1C	20	.	.	28%	.	16%[46.1 µM]
CN(C)c1ccc(C2/C(=C(/O)c3ccc(Br)cc3)C(=O)C(=O)N2C)cc1 (stereo not given)	17	.	-1%	-10%	25%	.
Cc1ccccc1C1c2[nH]c3ccccc3c2C[C@H]2C(=O)N(c3ccccc3C(=O)NCCCN3CCOCC3)C(=O)N12 (stereo not given in full)	-1	.	?	-23%	1.1µM*	.
Cc1ccc(-c2c[n+](CC(=O)Nc3nc(-c4ccccc4)cs3)c3n2CCC3)cc1	17	-23%[46.1 µM]	3%	-11%	6.3µM*	0%
Oc1[nH]c2ccccc2c1N=Nc1nc(Nc2ccccc2)nc(N2CCOCC2)n1	-103*	.	1%	?	14µM*	.
CC1(O)CC2C(CC1O)C2(C)C (stereo not given)	.	.	.	23%	.	.
O=C(Nc1nc(-c2ccc3c(c2)OCCO3)cs1)c1ccc(S(=O)(=O)N2CCCCC2)cc1	-100*	?	5%	.	?	?

From PubChem
